# Screens from PubChem.
# Compounds with a hit are over-represented: about 18% of the library has one in this group of screens.
# IL-1B inflam inh: blocks inflammasome-driven IL-1 beta release | THP-1 LPS/ATP IL-1B secretion, AlphaLISA, 16 h; stronger effect = lower value | hit rate 4.7% among 360,000 | activity change, % at 57.5 µM; in the data active = activity change below about -50%; inconclusive = mostly about -30% to -49%
#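 THP-1 cells pretreated 1 hr with compounds (up to 57.5 uM final), then stimulated with LPS (250 ng/mL final) plus ATP (1.25 mM final); secreted IL-1B measured by AlphaLISA after 16 hr, decreased signal indicating inhibition.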
# LDHA block: blocks human lactate dehydrogenase A | P00338 | purified LDHA, NADH/diaphorase-resazurin fluorescence; stronger effect = lower value | activity change, % (values are at about 110 or 230 µM) | hit rate 0.15% among 480,000; in the data active = activity change below about -30%; inconclusive = mostly about -25% to -30%;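 note: plate controls were DMSO wells for no effect and wells without enzyme for full effect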
#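 Remaining NADH was detected by diaphorase (0.133 mg/mL) converting 37 µM resazurin to fluorescent resorufin, read at 0 and 20 minutes. The preceding 5-minute room-temperature reaction used 2 nM LDHA, 0.2 mM sodium pyruvate and 0.06 mM NADH at pH 7.4.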
# RORg inh: inhibitors of mouse ROR gamma transcriptional activity; P51450; Drosophila S2 Gal4-RORgamma UAS-luciferase reporter, 20 h; Potency, µM (top dose mostly 53.6 µM), without a hit: top-dose activity change, negative = inhibition, most hits filed as inhibitors; hit rate 5.4% among 310,000; note: potency is the fitted concentration of half-maximal effect; nearly all actives have a fitted effect of over 60% in size
# Target sequence (P51450 whole entry, looked up, the tested form may be a part): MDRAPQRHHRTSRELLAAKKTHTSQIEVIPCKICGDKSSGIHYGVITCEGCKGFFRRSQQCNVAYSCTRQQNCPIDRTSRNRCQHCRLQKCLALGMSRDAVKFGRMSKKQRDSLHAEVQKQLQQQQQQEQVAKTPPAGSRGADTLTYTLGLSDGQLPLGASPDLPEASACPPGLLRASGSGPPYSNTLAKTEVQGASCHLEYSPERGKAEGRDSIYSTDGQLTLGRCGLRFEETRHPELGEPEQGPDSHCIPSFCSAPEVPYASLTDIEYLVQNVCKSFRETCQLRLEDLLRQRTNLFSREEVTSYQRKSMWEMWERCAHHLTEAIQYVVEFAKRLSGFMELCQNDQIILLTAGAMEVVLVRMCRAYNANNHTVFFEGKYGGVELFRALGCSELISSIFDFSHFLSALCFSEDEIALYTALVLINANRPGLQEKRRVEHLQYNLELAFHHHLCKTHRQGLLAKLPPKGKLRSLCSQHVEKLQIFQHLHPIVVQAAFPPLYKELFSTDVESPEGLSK
#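 Drosophila Schneider cells stably carrying a metallothionein-driven Gal4 DBD–ROR gamma fusion and a UAS-Photinus luciferase reporter were exposed to compound for 1 hr, then induced with copper sulfate (700 uM final) for 20 hr at ambient temperature before luminescence reading.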
# Gal4-VP16 FLuc: inhibits Gal4-VP16 luciferase reporter, ROR gamma counter-screen. Drosophila S2 Gal4-VP16 UAS-luciferase, luminescence, 20 h. Potency, µM (top dose mostly 53.6 µM), inactives show top-dose activity, negative = inhibition, actives largely listed as inhibitors. hit rate 3.5% among 310,000. AID 2546;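 note: Gal4-VP16 expression switched on by copper sulfate through the metallothionein promoter; potency is the fitted concentration of half-maximal effect; nearly all actives have a fitted effect of over 50% in size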
# DT40 TDP1 CPT: DT40-hTDP1 cell growth loss with CPT | chicken DT40 Tdp1-/-;hTDP1 cells + 20 nM CPT, ATP luminescence, 48 h | Potency, µM (series often up to 46.2 µM), without a hit: top-dose activity change, negative = growth inhibition, hits mostly inhibitors | hit rate 12% among 420,000; note: potency is the fitted concentration of half-maximal effect; nearly all actives have a fitted effect of over 55% in size
#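 Chicken DT40 Tdp1-/- cells complemented with human TDP1, 400 cells/well, exposed to compounds plus 20 nM camptothecin for at least 48 h at 37 C; viability read as ATP content by CellTiter-Glo luminescence.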
# TDP1 cell noCPT: qHTS for Inhibitors of human tyrosyl-DNA phosphodiesterase 1 (TDP1): qHTS in cells in absence of CPT | Potency, µM (doses to about 46.2 µM), without a hit: at the top dose activity change, negative = growth inhibition, usual class: inhibitors | hit rate 15% among 420,000 | DT40 Tdp1-/- hTDP1 cells, no CPT, ATP luminescence, 48 h | AID 686978, 2013; note: potency is the fitted concentration of half-maximal effect; nearly all actives have a fitted effect of over 55% in size
#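 Growth kinetics read by CellTiter-Glo luminescence after ≥48 hr at 37 °C. Cells: DT40 Tdp1-/- stably carrying human TDP1, 400 per well, compound exposure in the absence of CPT (DMSO vehicle).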
# Numbers without * were called inactive; ? = inconclusive; . = no result given; [ ] = another dose, or the depositor's remark. Unless noted, calls come from the whole dose curve; as a rule, active = well fitted curve in the direction sought with a large enough effect; inconclusive = small, poorly fitted or top-dose-only effect, or another doubt; inactive = no such curve, though single readings can be large; an effect the other way counts as inactive or inconclusive. Unless noted, % is set by controls: 0 for no effect and ±100 for the full control effect.
SMILES,IL-1B inflam inh,LDHA block,RORg inh,Gal4-VP16 FLuc,DT40 TDP1 CPT,TDP1 cell noCPT
Cc1cc(C)cc(NC(=O)Cn2c(=O)oc3cc(S(=O)(=O)N4CCC(C)CC4)ccc32)c1,1,-2,-7%,?,6.5µM*,15µM*
COc1ccc(CNC/C=C/c2ccccc2)cc1,-14,-11,-9%,-2%,?,?
CCCCC(=O)Nc1ccc(Br)cn1,-14,-1,?,?,5%,-2%
CCOc1ccc2cc(C(=O)O)[nH]c2c1,.,5,.,.,.,.
COc1cc(CNn2c(C)n[nH]c2=S)cc(Cl)c1OCc1ccc(F)cc1,5,-2,?,?,-13%,-38%
O=[N+]([O-])c1ccc(/C=N/NC(=S)Nc2ccccc2)cc1,.,-5,.,.,.,.
c1ccc(CCNCCCOc2cccc3ccccc23)cc1,-101*,-19,-2%[1.91 µM],-10%,-25%,?
CC1CN(C(=O)c2cc(S(=O)(=O)N(C)c3ccc(F)cc3)ccc2Cl)CC(C)O1 (configuration not stated),2,-1,3%,-7%,2.3µM*,1µM*
Cc1ccccc1C(=O)Nc1ccc2nc(N3CCN(CCC#N)CC3)cc(C(=O)O)c2c1,.,27,.,.,.,.
S=c1[nH]nc(CCCOc2ccc(Cl)cc2Cl)n1CC1CCCO1 (configuration not stated),.,7,.,.,.,.
CCOC(=O)c1c(NC(=O)C2C3CCC(O3)C2C(=O)O)sc(C)c1-c1ccc(C)cc1 (configuration not stated),16,-7,9%,2%,-17%,-3%
CC(=O)c1ccc(NC(=O)[C@@]2(CC(=O)O)CC(c3ccc(F)cc3)=NO2)cc1,.,7,.,.,.,.
COc1ccc(OCc2cc(C(=O)NCCc3ccccc3)no2)c(Cl)c1,0,-3,9%,-7%,7.3µM*,10µM*
O=S(=O)(NCCCO)c1ccc(Cl)cc1,.,-8,.,.,.,.
CCOC(=O)C(O)(c1c(C)[nH]c2ccccc12)C(F)(F)F (configuration not stated),.,3,.,.,.,.
O=C(Nc1cccc2c1CCCC2)c1cc(C2CCCCN2C(=O)CCCc2ccccc2)on1 (configuration not stated),0,-3,.,.,16µM*,?
O=C(C1CC1)N1CCN(c2ccc([N+](=O)[O-])cc2-n2cccc2)CC1,-6,3,39%,-20%,12µM*,13µM*
CCCCOCCCNC(=O)CCC(=O)NCCC1=CCCCC1,.,1,.,.,.,.
Cc1ccccc1OCC(=O)Nc1c(C(=O)c2ccc3c(c2)OCCO3)oc2ccccc12,.,-9,.,.,.,.
O=c1c2cccnc2n(Cc2ccccc2F)c(=O)n1Cc1ccc(F)cc1,.,-2,.,.,-20%,?
CCOc1cc2c(cc1CNC(=O)c1ccc(Cl)c(S(N)(=O)=O)c1)OC(C)C2 (configuration not stated),.,-5,.,.,.,.
NC(=S)N/N=C/c1ccccc1OCCSc1ccc(Cl)cc1,?,-5,?,28µM*,13µM*,15µM*
CCOC(=O)c1ccc(-c2ccc(/C=N/NC(=O)CN(c3ccccc3Cl)S(C)(=O)=O)o2)cc1,-9,-4,?,-6%,?,23µM*
COc1ccc(/C=C\C(=O)CC(O)(c2ccccc2)C(F)(F)F)cc1 (configuration not stated),-74*,3,?,-8%,16µM*,15µM*
C=CC(C1=CC(=O)C(OC)=C(OC)C1=O)c1ccccc1 (configuration not stated),.,.,14µM*,7.1µM*,0.82µM*,0.73µM*
SMILES,IL-1B inflam inh,LDHA block,RORg inh,Gal4-VP16 FLuc,DT40 TDP1 CPT,TDP1 cell noCPT
O=S(=O)(Nc1cccc2c1CCCC2)c1cccc(F)c1,.,1,.,.,.,.
COc1cc2ccccc2cc1C(=O)Nc1sc2c(c1C(N)=O)CCN(C(C)C)C2,.,.,13µM*,18µM*,.,.
CCCCCCCCCCCCc1ccc(-c2ccc(CC)cn2)cc1,.,-7,.,.,.,.
Cc1cc(N2CCN(C(=O)c3ccco3)CC2)n2nc(C)c(-c3ccccc3)c2n1,?,-9,-14%,-1%,23µM*,23µM*
CCC/C=C/c1ccc(CN2C(C)C(=O)N(Cc3cn(CCC4OCCO4)nn3)CCS2(=O)=O)cc1 (configuration not stated),10,2,.,.,?,15µM*
COc1ccc(-c2nnc(N3CCOCC3)c3ccccc23)cc1,.,-1,-5%,0%,-15%,19%
Cc1cc(OC(=O)c2ccco2)c(Sc2ccccc2[N+](=O)[O-])c(=O)o1,7,-106*,-4%,2%,?,18µM*
COc1ccc(-c2onc(C)c2C)cc1S(=O)(=O)NCC1CCN(Cc2cc(C)ccc2C)CC1,.,3,.,.,?,16µM*
COC(=O)[C@@]12C[C@@H](CC(=O)NCC3CCCCC3)C(=O)N(Cc3ccc4c(c3)OCO4)C1=CCC(C)(C)C2,-54*,0,.,.,?,?
Cn1c(=O)n(C)c2cc(S(=O)(=O)c3ccc(F)cc3)c(NC(=O)Cc3ccccc3Cl)cc21,.,6,.,.,.,.
Cc1ccc2oc(-c3cccc(NC(=O)C4CCCO4)c3)nc2c1 (configuration not stated),-23,4,?,?,-22%,-21%
Cc1ccc(/C=N/NC(=O)C(c2ccccc2)c2ccccc2)s1,.,6,.,.,.,.
CN(C(=O)C12CC3CC(CC(Cl)(C3)C1)C2)C1CCCCC1,.,5,.,.,.,.
COc1ccc(N(CC(=O)N2CCN(c3cccc(C)c3C)CC2)S(=O)(=O)c2c(C)noc2C)cc1,-28,-2,7%,1%,21µM*,16µM*
CCCCn1c(SCC(=O)Nc2cc(C)on2)nc2cc(S(N)(=O)=O)ccc21,-17,-8,.,.,-14%,-4%
CCOc1ccc(/C=C/c2nc(C#N)c(NCCc3ccccc3)o2)cc1,.,-4,.,.,1.3µM*,1.2µM*
Cc1cccc(S(=O)(=O)c2cn(Cc3ccccc3)c3cc(N4CCC(C)CC4)c(F)cc3c2=O)c1,.,-14,.,.,5.8µM*,8.2µM*
CCOc1ccc(CC(=O)Nc2ccc(S(=O)(=O)N3CCCC3)cc2)cc1,11,-1,9%,-3%,?,15µM*
C#C[C@]1(O)CC[C@H]2[C@@H]3CCc4cc(OC)ccc4[C@H]3CC[C@@]21C,8,-2,?,2%,0.24µM*,21µM*
Cc1cnc2c(C)cccc2c1C,.,.,.,.,-129%,0.22µM*
CNC(=S)NN=C(C)c1ccc(OC)cc1O,-76*,7,.,.,0.016µM*,0.012µM*
Cc1cc(C)c(NC(=O)Cn2nc(-c3ccccc3)nc2-c2ccccc2)c(C)c1,5,-10,-8%,?,?,?
O=C(N/N=C\c1c(O)ccc2ccccc12)c1ccc(O)cc1,149,5,5µM*,5.6µM*,?,6.5µM*
O=C(CCc1nnc(Cc2c[nH]c3ccccc23)o1)NCC1CC12CCCCC2 (configuration not stated),-5,-3,20%,2%,?,26µM*
COC(=O)C1=CN(c2ccc(C)cc2)C(N)=C(C#N)C1c1ccc(OC)cc1 (configuration not stated),0,-1,.,.,?,?
